Compound activity deposited in PubChem by National Center for Advancing Translational Sciences (NCATS).
NS1 function inh: blocks influenza NS1 protein function; Potency, µM (titrated, usually from 46.1 µM), without a hit: at the highest dose activity, positive = more growth; 270,000 tested, 0.4% active; AID 2326; calls by dose curve; further: potency means the concentration at half of the fitted maximal effect; actives are rising curves; nearly all actives have a fitted effect of over 50% in size
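Growth recovery, yeast-based: influenza A NS1 expressed in S. cerevisiae causes slow growth, and suppressors are detected by OD600. The parent strain without NS1 is used as positive control.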
Pf growth 48h: P. falciparum growth inhibition at 48 hours (one generation); P. falciparum luciferase growth in erythrocytes, 48 h; Potency, µM (top dose mostly 28.7 µM), for the others: top-dose activity change, negative = inhibition, most hits filed as inhibitors; 310,000 tested, 5.9% active; further: potency means the concentration at half of the fitted maximal effect; on the % scale 0 is the no-effect control and ±100 the full control effect
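Growth was read as firefly luciferase luminescence after a 48 h, 37 C, 5% CO2 exposure of compounds to reporter-bearing P. falciparum cultures (0.1% parasitemia, 2% hematocrit final) in Albumax-supplemented RPMI 1640.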
Shiga inhibitor: blocks Shiga toxin action in Vero cells; Vero cells, Shiga toxin protein synthesis inhibition reporter; inhibition, % at 38.7 µM; 290,000 tested, 9.2% active; AID 2315; in the data active means inhibition mostly above about 28%, no sharp cut-off; inactive means mostly below about 43%; further: 0% is about no effect
SARS PLpro yeast: SARS-CoV PLP inhibition in yeast; S. cerevisiae expressing SARS-CoV PLpro, growth rescue; Potency, µM (top dose mostly 32.9 µM), for the others: at the top dose activity, positive = growth rescue, usual class: activators; 330,000 tested, 0.19% active; AID 485353; calls by dose curve; further: potency means the concentration at half of the fitted maximal effect; 0% is about no effect; nearly all actives have a fitted effect of over 55% in size
Cycloheximide cs: counter-screen for Shiga toxin inhibitors: cycloheximide protein synthesis inhibition; cell reporter, cycloheximide protein synthesis inhibition counterscreen; max response, %; 300,000 tested, 12% active; in the data active means max response mostly above about 13%, no sharp cut-off; inactive means mostly below about 14%; further: read at 38.3 µM for the half of the compounds with a filed dose; 0% is about no effect
Pf growth 96h: P. falciparum growth inhibition at 96 hours; Potency, µM (series often up to 28.7 µM), inactives show at the top dose activity change, negative = inhibition, most hits filed as inhibitors; P. falciparum luciferase reporter growth, 96 h; 320,000 tested, 6.9% active; further: potency means the concentration at half of the fitted maximal effect; on the % scale 0 is the no-effect control and ±100 the full control effect
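Luminescence readout: decreased luciferase signal marks inhibited growth of reporter-expressing P. falciparum in infected red cells (2% hematocrit, 0.05% parasitemia final), exposed to compound two generations (96 h, 37 C, 5% CO2).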
The depositor's hits bear a star; ? = inconclusive; nt = no result shown; + = active, no number; [ ] = another dose, or the depositor's remark. Only some compounds are listed: those with a hit (about 21% of all), similar ones and a draw of the others. Unless noted, the call rests on the fitted dose curve; in most records, active means well fitted inhibition curve with a large enough effect; inconclusive means small, poorly fitted or top-dose-only effect, or another doubt; inactive means no such curve, though single readings can be large or run the other way.

SMILES	NS1 function inh	Pf growth 48h	Shiga inhibitor	SARS PLpro yeast	Cycloheximide cs	Pf growth 96h
CCCCNC(=S)Nc1ccccc1Cc1ccccc1	nt	?	1	-2%	-2	?
CC1CN(S(=O)(=O)c2ccc(NC(=O)c3cc(-c4ccccc4O)n[nH]3)cc2)CC(C)O1 (stereo not drawn)	nt	1.7µM*	-5	3%	-1	0.93µM*
O=C(CCC1CCCN(c2ncccn2)C1)NCc1ccc(F)c(F)c1 (stereo not drawn)	1%	-5%	16	-2%	1	-8%
COc1ccc(NC(=O)c2[nH]c(C)c(C(C)=O)c2C)cc1	-1%	96%	79*	-2%	42*	241%
Cc1occc1C(=O)NNC(=O)c1ccccc1F	nt	104%	40	-4%	23*	-2%
S=C(NCCc1ccccn1)NC1CC2CCC1C2 (stereo not drawn)	-5%	23%	43	9%	27*	?
O=C(Nc1ccccc1C(=O)N1CCCCCC1)c1cccc(S(=O)(=O)N2CCOCC2)c1	-2%	12µM*	-1	2%	-1	?
CNc1c([N+](=O)[O-])cnn1-c1ccccc1F	3%	51%	43	1%	41*	21%
Cc1nnsc1S(=O)(=O)Cc1ccccc1C(F)(F)F	nt	2%	-15	-2%	-2	?
COc1ccc(C(=O)Nc2ccc(C(F)(F)F)n(C)c2=O)cc1	1%	95%	58*	7%	19*	121%
Clc1ccc(OCCn2c(-c3ccco3)nc3ccccc32)cc1	-51%	nt	-17	-29%	7	12µM*
Cc1cc(C(=O)COC(=O)C2=COCCO2)c(C)n1-c1ccccc1	nt	nt	nt	-9%	nt	nt
Cc1ccccc1-c1nc2cc(NC(=O)C3CC3)ccc2o1	-90%	81%	109*	-18%	43*	-15%
CC1(C)NC(=O)N(CC(=O)O)C1=O	6%	nt	8	-1%	2	49%
Cc1cccc(NC(=O)Cn2nnc(-c3cccs3)n2)c1C	-43%	19%	13	6%	-2	?
CCCNC(=O)CS(=O)(=O)c1ccccc1	-6%	54%	16	2%	10*	101%
CCN(C(=O)CCN1C(=O)/C(=C/c2ccccc2)SC1=S)C1CCS(=O)(=O)C1 (stereo not drawn)	-13%	13µM*	15	-2%	9	7.4µM*
CC(=O)N1CCc2c(sc3c2c(=O)n(-c2ccccc2)c(=O)n3Cc2ccccc2Cl)C1	12%	?	-6	3%	-6	12µM*
COc1ccc(NC(=O)c2ccc(COc3ccccc3)o2)c(OC)c1	-19%	-8%	-5	-11%	3	8.3µM*
CCc1ccc(OCc2cnc(Cl)s2)cc1	2%	17%	78	2%	28*	52%
Cc1c(NC(=O)C(C)Sc2ncnc3ccccc23)c(=O)n(-c2ccccc2)n1C (stereo not drawn)	nt	-18%	-13	1%	-2	31%[5.75 µM]
CC(C)CN1CCNC(=O)C1CC(=O)NCCCN1CCCc2ccccc21 (stereo not drawn)	1%	-2%	-9	1%	6	?
CC1CCCCC12NC(=O)N(CC(=O)OCc1cccc(F)c1)C2=O (stereo not drawn)	nt	13µM*	nt	-1%	nt	?
Cc1onc(-c2ccccc2Cl)c1C(=O)N(Cc1ccccc1)C(C)C	-10%	-24%	-9	-2%	-2	21%
COC(=O)[C@@]12CCCN1[C@H](c1ccc(-c3ccccc3)c(OC)c1)[C@H]1C(=O)N(C)C(=O)[C@H]12	nt	nt	nt	-21%	nt	nt
SMILES	NS1 function inh	Pf growth 48h	Shiga inhibitor	SARS PLpro yeast	Cycloheximide cs	Pf growth 96h
O=C(COc1ccc2ccc(=O)oc2c1)c1ccccc1	-2%	20%	31	1%	23*	46%
CCNC(=O)c1cc(S(=O)(=O)N2CCSCC2)ccc1OC	12%	-1%	-3	-4%	-4	?
Cc1cccc(N(CC(=O)NCc2ccco2)C(=O)CCC(=O)Nc2nccs2)c1C	-6%	-25%	12	-2%	-2	?
C=CCn1c(SCC#N)nc2sc(CC)cc2c1=O	nt	-6%	2	-2%	-1	289%
CC1CCN(C(=O)C2CCC(C)(C(=O)O)C2(C)C)CC1 (stereo not drawn)	4%	12%	-10	7%	-5	0%
O=C(CCC(=O)N1CCc2ccccc21)Nc1ccccc1	-17%	4%	11	-8%	2	nt
CCN(CC)S(=O)(=O)c1cc(NC(=O)C2=COCCO2)ccc1Cl	nt	?	nt	0%	nt	2%
